According to the supplement of paper PMC10849652:
About 8,800 targets were measured; listed, in parts, are those with a hit and a random draw of the rest. About 0.5% of all pairs of compound and target were hits.

compound: C#Cc1cccc(Nc2ncnc3cc(OCCOC)c(OCCOC)cc23)c1 [erlotinib]; experiment: log2 fold change, soluble protein after heating vs DMSO (PISA); higher = thermal stabilisation; K562 lysate, 10 uM; active = over 0.2 and 3.5 SD of the protein, either way, in both replicates (recomputed)
Summary of the method: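 Dounce homogenisation of K562 pellets in PBS pH 7.4 with 1 mM MgCl2 produced a crude extract, used at 1 mg/mL protein. Exposure to 10 μM compound lasted 30 min, and aliquots were then heated for 3 min across 48°C-58°C, pooled and brought to 0.5% NP-40 at 4°C. The supernatant after 21,000xg for 90 min was quantified by TMTpro 16plex LC-MS/MS with channel sums equalised. Duplicate values are given as log-two fold change in thermal stability relative to solvent controls.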

Sequence of UniProt Q9UP83 (Q9UP83 whole entry, looked up): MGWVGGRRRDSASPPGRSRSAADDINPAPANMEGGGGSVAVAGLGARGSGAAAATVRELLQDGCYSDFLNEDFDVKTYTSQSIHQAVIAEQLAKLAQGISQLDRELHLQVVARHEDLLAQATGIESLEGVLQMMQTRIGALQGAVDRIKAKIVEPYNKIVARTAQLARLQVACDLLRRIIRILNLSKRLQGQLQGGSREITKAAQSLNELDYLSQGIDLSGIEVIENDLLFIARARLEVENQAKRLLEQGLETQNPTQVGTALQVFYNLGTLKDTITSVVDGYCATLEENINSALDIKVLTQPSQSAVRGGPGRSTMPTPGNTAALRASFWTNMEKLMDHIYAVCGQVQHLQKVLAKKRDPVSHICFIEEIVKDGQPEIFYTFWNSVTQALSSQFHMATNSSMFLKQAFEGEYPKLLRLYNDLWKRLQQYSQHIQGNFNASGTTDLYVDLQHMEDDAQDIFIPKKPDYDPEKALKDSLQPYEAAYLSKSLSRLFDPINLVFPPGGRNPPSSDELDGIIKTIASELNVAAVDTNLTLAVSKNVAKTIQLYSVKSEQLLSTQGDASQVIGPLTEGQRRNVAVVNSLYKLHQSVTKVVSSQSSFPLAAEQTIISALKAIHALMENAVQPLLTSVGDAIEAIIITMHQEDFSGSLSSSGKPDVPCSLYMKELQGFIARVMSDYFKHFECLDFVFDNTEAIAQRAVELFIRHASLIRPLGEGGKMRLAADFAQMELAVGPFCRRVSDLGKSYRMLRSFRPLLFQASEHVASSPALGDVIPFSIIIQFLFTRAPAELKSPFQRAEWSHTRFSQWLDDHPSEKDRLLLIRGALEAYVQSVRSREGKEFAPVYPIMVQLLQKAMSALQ
Sequence of UniProt P21964 (P21964 whole entry, looked up): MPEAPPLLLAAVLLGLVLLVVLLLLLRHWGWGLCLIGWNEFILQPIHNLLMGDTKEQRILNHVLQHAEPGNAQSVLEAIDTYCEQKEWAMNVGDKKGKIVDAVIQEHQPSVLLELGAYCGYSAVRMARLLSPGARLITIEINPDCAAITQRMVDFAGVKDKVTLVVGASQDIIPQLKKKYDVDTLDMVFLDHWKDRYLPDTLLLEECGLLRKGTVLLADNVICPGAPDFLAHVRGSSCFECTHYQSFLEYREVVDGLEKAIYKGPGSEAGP
Sequence of UniProt P68400 (P68400 whole entry, looked up): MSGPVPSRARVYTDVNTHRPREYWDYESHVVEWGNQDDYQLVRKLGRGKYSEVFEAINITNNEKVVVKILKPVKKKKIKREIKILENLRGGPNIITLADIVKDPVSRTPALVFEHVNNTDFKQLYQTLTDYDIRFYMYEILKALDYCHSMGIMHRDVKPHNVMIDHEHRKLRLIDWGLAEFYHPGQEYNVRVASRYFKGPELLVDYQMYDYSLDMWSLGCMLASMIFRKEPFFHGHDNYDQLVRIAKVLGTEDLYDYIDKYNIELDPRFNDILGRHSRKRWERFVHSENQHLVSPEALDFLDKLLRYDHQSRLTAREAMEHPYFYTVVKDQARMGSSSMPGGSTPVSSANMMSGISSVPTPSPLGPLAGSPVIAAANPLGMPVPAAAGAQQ
Sequence of UniProt Q13057 (Q13057 whole entry, looked up): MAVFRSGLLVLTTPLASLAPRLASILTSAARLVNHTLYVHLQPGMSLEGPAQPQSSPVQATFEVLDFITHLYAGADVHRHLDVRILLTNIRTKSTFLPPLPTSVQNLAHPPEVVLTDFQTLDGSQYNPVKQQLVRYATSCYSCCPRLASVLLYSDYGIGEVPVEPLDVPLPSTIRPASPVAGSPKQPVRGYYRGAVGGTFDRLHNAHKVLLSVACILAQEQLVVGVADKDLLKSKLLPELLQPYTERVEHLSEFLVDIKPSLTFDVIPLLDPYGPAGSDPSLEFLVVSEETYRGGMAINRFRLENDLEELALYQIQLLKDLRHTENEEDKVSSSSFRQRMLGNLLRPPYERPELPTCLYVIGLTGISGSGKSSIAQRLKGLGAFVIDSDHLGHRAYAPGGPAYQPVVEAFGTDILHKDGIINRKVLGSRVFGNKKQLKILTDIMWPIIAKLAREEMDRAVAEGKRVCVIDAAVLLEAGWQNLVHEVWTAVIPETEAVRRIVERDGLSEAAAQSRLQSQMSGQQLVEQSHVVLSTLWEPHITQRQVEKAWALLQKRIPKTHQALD
Sequence of UniProt Q96EP5 (Q96EP5 whole entry, looked up): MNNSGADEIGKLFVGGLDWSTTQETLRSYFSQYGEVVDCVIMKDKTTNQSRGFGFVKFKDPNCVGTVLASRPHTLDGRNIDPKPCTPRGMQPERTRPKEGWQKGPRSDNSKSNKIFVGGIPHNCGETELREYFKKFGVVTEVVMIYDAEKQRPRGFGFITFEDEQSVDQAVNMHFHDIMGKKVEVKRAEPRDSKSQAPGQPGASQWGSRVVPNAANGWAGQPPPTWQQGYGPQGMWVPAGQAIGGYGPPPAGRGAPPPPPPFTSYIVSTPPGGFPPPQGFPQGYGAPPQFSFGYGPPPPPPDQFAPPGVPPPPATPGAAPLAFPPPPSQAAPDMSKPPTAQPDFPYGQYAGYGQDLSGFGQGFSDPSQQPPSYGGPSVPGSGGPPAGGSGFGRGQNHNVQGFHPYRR
Sequence of UniProt Q9NSV4 (Q9NSV4 whole entry, looked up): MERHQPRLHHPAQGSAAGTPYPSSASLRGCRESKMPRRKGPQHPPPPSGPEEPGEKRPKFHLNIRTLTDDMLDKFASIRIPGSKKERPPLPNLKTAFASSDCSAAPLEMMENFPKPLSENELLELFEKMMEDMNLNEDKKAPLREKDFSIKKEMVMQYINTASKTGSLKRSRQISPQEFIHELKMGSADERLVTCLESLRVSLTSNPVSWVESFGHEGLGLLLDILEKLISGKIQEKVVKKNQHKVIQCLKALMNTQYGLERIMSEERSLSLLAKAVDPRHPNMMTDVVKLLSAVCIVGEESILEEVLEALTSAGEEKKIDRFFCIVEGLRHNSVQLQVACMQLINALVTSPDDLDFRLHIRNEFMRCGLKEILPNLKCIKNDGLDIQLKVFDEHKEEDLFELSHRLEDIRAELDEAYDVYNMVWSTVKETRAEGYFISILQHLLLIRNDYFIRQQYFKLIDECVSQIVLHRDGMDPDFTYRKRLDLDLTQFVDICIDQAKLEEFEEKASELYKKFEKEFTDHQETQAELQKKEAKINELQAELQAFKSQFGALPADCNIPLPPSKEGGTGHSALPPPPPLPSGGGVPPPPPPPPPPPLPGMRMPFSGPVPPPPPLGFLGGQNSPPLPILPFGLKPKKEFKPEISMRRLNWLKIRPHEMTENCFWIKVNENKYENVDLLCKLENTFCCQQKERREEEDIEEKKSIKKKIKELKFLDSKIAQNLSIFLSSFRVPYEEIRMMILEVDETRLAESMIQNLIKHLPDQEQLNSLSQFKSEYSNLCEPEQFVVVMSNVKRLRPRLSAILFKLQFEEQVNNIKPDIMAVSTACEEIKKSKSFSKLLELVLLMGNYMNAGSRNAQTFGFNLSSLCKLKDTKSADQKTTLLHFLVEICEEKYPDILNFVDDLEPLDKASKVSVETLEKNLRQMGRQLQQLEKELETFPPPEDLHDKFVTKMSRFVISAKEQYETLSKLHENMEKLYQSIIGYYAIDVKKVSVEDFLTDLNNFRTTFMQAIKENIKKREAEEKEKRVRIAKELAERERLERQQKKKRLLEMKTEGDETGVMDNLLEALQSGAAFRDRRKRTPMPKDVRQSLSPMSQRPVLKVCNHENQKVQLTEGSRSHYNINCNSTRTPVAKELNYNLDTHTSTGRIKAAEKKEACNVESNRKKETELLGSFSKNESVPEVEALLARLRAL
Sequence of UniProt Q99704 (Q99704 whole entry, looked up): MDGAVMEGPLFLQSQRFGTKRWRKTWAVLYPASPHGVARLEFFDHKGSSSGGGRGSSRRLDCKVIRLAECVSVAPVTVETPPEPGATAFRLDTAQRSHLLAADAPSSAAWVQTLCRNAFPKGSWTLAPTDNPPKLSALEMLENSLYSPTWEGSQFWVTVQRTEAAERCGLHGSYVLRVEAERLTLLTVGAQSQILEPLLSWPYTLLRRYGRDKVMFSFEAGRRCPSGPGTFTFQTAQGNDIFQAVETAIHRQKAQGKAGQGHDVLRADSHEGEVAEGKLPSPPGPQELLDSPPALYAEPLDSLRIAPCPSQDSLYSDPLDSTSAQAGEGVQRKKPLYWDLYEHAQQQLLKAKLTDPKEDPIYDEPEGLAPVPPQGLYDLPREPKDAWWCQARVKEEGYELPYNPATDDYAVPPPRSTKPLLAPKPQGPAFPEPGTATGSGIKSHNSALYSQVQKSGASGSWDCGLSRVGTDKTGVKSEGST
Sequence of UniProt Q13616 (Q13616 whole entry, looked up): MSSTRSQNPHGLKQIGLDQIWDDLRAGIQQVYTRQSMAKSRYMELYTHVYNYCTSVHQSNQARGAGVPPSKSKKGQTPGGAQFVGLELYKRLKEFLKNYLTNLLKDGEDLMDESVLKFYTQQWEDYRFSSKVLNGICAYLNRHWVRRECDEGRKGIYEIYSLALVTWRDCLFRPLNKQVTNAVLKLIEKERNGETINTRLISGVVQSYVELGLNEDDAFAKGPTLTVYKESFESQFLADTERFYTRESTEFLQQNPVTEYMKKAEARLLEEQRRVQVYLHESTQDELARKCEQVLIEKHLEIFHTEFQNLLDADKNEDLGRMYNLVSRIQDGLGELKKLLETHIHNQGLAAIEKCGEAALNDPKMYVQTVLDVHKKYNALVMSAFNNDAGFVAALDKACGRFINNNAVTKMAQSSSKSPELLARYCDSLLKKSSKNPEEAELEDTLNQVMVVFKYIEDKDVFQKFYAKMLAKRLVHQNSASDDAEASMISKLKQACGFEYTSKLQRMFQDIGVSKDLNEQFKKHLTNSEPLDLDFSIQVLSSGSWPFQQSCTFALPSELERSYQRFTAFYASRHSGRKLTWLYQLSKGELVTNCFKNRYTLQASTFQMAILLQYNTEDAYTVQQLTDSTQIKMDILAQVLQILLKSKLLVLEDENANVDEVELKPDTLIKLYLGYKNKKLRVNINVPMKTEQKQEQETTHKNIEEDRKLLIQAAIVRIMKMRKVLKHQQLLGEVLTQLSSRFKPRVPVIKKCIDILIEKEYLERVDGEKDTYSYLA

log2 fold change, inactive:
DERA (UniProt Q9Y315) -0.008, DCP2 (UniProt Q8IU60) 0.005, DNAAF5 (UniProt Q86Y56) -0.008, CORO1A (UniProt P31146) 0.077, DIAPH3 (UniProt Q9NSV4) 0.042, CTPS1 (UniProt P17812) -0.002, CNOT2 (UniProt Q9NZN8) 0.016, CYCS (UniProt P99999) -0.022, DNAJC1 (UniProt Q96KC8) -0.018, DHRS3 (UniProt O75911) 0.056, CORO7 isoform 3 (UniProt P57737) 0.035, CYP51A1 (UniProt Q16850) -0.029, DES (UniProt P17661) 0.014, COG5 isoform 2 (UniProt Q9UP83) 0.073, DOK1 (UniProt Q99704) -0.024, CSTF2 (UniProt P33240) -0.036, CSNK2A1 (UniProt P68400) 0.005, COG2 (UniProt Q14746) 0.009, DAZAP1 (UniProt Q96EP5) -0.017, CSK (UniProt P41240) 0.045, DLGAP5 (UniProt Q15398) -0.015, COASY isoform 2 (UniProt Q13057) 0.006, DPH5 isoform 5 (UniProt Q9H2P9) 0.008, DENND6A (UniProt Q8IWF6) -0.019, CIB1 (UniProt Q99828) -0.039, DIAPH1 (UniProt H9KV28) -0.1, DNAH10 (UniProt Q8IVF4) 0.003, COMT (UniProt P21964) 0.031, CUL1 (UniProt Q13616) -0.011, CLP1 (UniProt Q92989) 0.024, CHML (UniProt P26374) -0.03, CNOT4 isoform 9 (UniProt O95628) 0, CSNK2B (UniProt P67870) 0.045, DARS (UniProt P14868) 0.006
